Source: PubChem
In the library only some 21% were active in any assay of this set; here they are far more common.
Shiga inhibitor – A qHTS for Small Molecule Inhibitors of Shiga Toxin. Vero cells, Shiga toxin protein synthesis inhibition reporter. inhibition, % at 38.7 µM. hit rate 9.2% among 290,000; in the data active = inhibition mostly above about 28%, no sharp cut-off; inactive = mostly below about 43%
Pf growth 48h – Primary qHTS for delayed death inhibitors of the malarial parasite plastid, 48 hour incubation; hit rate 5.9% among 310,000; Potency, µM (highest dose often 28.7 µM), hits mostly inhibitors; P. falciparum luciferase growth in erythrocytes, 48 h; AID 504832, 2011
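Growth was read as firefly luciferase luminescence after a 48 h, 37 C, 5% CO2 exposure of compounds to reporter-bearing P. falciparum cultures (0.1% parasitemia, 2% hematocrit final) in Albumax-supplemented RPMI 1640.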
NS1 function inh – qHTS Assay for Inhibitors of Influenza NS1 Protein Function; Potency, µM (highest dose often 46.1 µM); hit rate 0.4% among 270,000; calls by dose curve; also: actives are rising curves; nearly all actives have a fitted effect of over 50% in size
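A cell-based growth assay was used: compounds that relieve NS1-induced slow growth of budding yeast raise OD600. Assay medium was yeast nitrogen base with ammonium sulphate and -URA supplement, pH 6.0, with 2% galactose.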
CHX counter – Cycloheximide Counterscreen for Small Molecule Inhibitors of Shiga Toxin; cell reporter, cycloheximide protein synthesis inhibition counterscreen; max response, %; hit rate 12% among 300,000; AID 2314, 2010; in the data active = max response mostly above about 13%, no sharp cut-off; inactive = mostly below about 14%; also: read at 38.3 µM for the half of the compounds with a filed dose
Pf growth 96h – Primary qHTS for delayed death inhibitors of the malarial parasite plastid, 96 hour incubation; P. falciparum luciferase reporter growth, 96 h; Potency, µM (titrated, usually from 28.7 µM), actives largely listed as inhibitors; hit rate 6.9% among 320,000; AID 504834, 2011
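Parasite growth measured via integrated firefly luciferase reporter in P. falciparum. Infected erythrocytes at 2% hematocrit, 0.05% parasitemia final were treated 96 hours at 37 C under 5% CO2, and luminescence was read.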
A number is an active result. Unless noted, calls follow the shape of the dose curve; as a rule, active = well fitted inhibition curve with a large enough effect; inconclusive = small, poorly fitted or top-dose-only effect, or another doubt; inactive = no such curve, though single readings can be large or run the other way.

What do the screens show for `CCOC(=O)c1ccc(NC(=O)C2COc3ccccc3O2)cc1` (stereo not drawn)?
Pf growth 48h: inactive; NS1 function inh: inactive; CHX counter: inactive; Pf growth 96h: inconclusive

What do the screens show for `CCCCN(C)C(=O)CSc1nc(NCc2ccc(OC)cc2)c2ccccc2n1`?
Shiga inhibitor: inactive; Pf growth 48h: 10.4µM; NS1 function inh: inactive; CHX counter: inactive; Pf growth 96h: 2.33µM

How did COc1ccc(N=C2S/C(=C\c3ccco3)C(=O)N2CC(C)C)cc1 do in these assays?
Shiga inhibitor: inactive; Pf growth 48h: inconclusive; NS1 function inh: inactive; CHX counter: inactive; Pf growth 96h: inconclusive

How did Cc1cc(NC(=O)C2CC(c3ccc(F)cc3)=NO2)no1 (stereo not drawn) do in these assays?
Shiga inhibitor: inactive; NS1 function inh: inactive; CHX counter: inactive; Pf growth 96h: 5.2µM

How did COc1cccc(CNc2ncc(C(=O)Nc3cc(OC)c(OC)c(OC)c3)c(C)n2)c1 do in these assays?
Shiga inhibitor: inactive; Pf growth 48h: 10µM; NS1 function inh: inactive; CHX counter: inactive; Pf growth 96h: inconclusive

Results for COc1ccccc1Nc1nc(Cl)c(C=O)s1 ?
Shiga inhibitor: inactive; Pf growth 48h: inconclusive; CHX counter: 47.8; Pf growth 96h: inactive

Results for CCOC(=O)C1CCN(CCC(=O)Nc2ccc(Br)c(C)c2)CC1 ?
Shiga inhibitor: inactive; Pf growth 48h: inactive; NS1 function inh: inactive; CHX counter: inactive; Pf growth 96h: inactive

How did Cc1cc(SCc2ccc(Cl)c(Cl)c2)nc(=O)[nH]1 do in these assays?
Shiga inhibitor: inactive; Pf growth 48h: inactive; NS1 function inh: inactive; CHX counter: 28; Pf growth 96h: inconclusive

Results for CCC(=O)NC(c1cc(Cl)c2cccnc2c1O)C1CC1 (stereo not drawn) ?
Pf growth 48h: 3.7µM; Pf growth 96h: 2.94µM

Results for Nc1ccc(C(=O)Oc2ccc([N+](=O)[O-])cc2)cc1 ?
Shiga inhibitor: 105; Pf growth 48h: inactive; NS1 function inh: inactive; CHX counter: 51; Pf growth 96h: inactive

How did O=C(CN1C(=O)CCSc2ccc(S(=O)(=O)N3CCCC3)cc21)NCc1ccccc1Cl do in these assays?
Shiga inhibitor: inactive; Pf growth 48h: inactive; NS1 function inh: inactive; CHX counter: inactive; Pf growth 96h: inconclusive

How did CCC(C)[C@@H](C(=O)Nc1ccc(OC)c(OC)c1)N1Cc2ccccc2C1=O (stereo partly drawn) do in these assays?
Shiga inhibitor: inactive; NS1 function inh: inactive; CHX counter: inactive; Pf growth 96h: inconclusive

Results for Cc1cc(NC(=O)c2ccc([N+](=O)[O-])cc2Cl)no1 ?
Shiga inhibitor: 70; Pf growth 48h: inactive; NS1 function inh: inactive; CHX counter: 43; Pf growth 96h: inactive

What do the screens show for `Clc1ccc(C2[C@H]3CN(Cc4ccc(-c5ccccc5)cc4)[C@H](c4ccccc4)C34CC2(c2cccnc2)C4)cn1` (stereo partly drawn)?
Shiga inhibitor: inactive; Pf growth 48h: 3.3µM; NS1 function inh: inactive; CHX counter: inactive; Pf growth 96h: 2.3µM

Results for O=C(Nc1ccon1)c1ccc(Br)o1 ?
Shiga inhibitor: inactive; Pf growth 48h: inactive; NS1 function inh: inactive; CHX counter: inactive; Pf growth 96h: inconclusive

How did CCOC(=O)CNC(=O)CSc1ccc(-c2nc3ccccc3[nH]2)cn1 do in these assays?
Shiga inhibitor: inactive; Pf growth 48h: inactive; NS1 function inh: inactive; CHX counter: inactive; Pf growth 96h: inactive

What do the screens show for `N#CCCn1nc(-c2ccccc2)cc1Nc1ccccc1NC(=O)c1cccs1`?
Shiga inhibitor: inactive; Pf growth 48h: 5.2µM; NS1 function inh: inactive; CHX counter: inactive; Pf growth 96h: inactive

What do the screens show for `Nc1cc(C(=O)O)ccc1Sc1ccccc1C(=O)O`?
Shiga inhibitor: inactive; Pf growth 48h: inactive; CHX counter: inactive; Pf growth 96h: inactive

What do the screens show for `Cc1ccc(NC(=O)C(c2ccccc2)N2CCN(CC(=O)NC3CC3)CC2)cc1` (stereo not drawn)?
Pf growth 48h: 13µM; Pf growth 96h: inconclusive

Results for CCC(=O)N(Cc1cc2ccccc2[nH]c1=O)c1ccccc1OC ?
Pf growth 48h: inactive; NS1 function inh: inactive; CHX counter: inactive; Pf growth 96h: inactive

What do the screens show for `CCCCC/C=N\NC(=O)Cc1ccc([N+](=O)[O-])cc1`?
Shiga inhibitor: inactive; Pf growth 48h: inactive; NS1 function inh: inactive; CHX counter: inactive; Pf growth 96h: inactive

How did COc1ccc(N2CCN(C(=O)c3ccc(CS(=O)(=O)c4ccccc4C)o3)CC2)cc1 do in these assays?
Shiga inhibitor: inactive; Pf growth 48h: inactive; NS1 function inh: inactive; CHX counter: inactive; Pf growth 96h: 10µM

How did CCOC(=O)C(C)N1C(=O)S/C(=C/c2cc(C)n(-c3ccccn3)c2C)C1=O (stereo not drawn) do in these assays?
Shiga inhibitor: 114.3; Pf growth 48h: inactive; NS1 function inh: inactive; CHX counter: 31.1

What do the screens show for `COc1ccc(S(=O)(=O)N2CCC(C(=O)NCc3ccccn3)CC2)cc1Cl`?
Shiga inhibitor: inactive; Pf growth 48h: inactive; NS1 function inh: inactive; CHX counter: inactive; Pf growth 96h: inactive

What do the screens show for `COc1cccc(CN(C)C(=O)c2ccc(Oc3ccccc3)cc2)c1OC`?
Shiga inhibitor: inactive; Pf growth 48h: inactive; NS1 function inh: inactive; CHX counter: inactive; Pf growth 96h: inactive

How did Cc1cc(C)c2nc(SCC(=O)Nc3ccc(S(=O)(=O)N4CCCC4)cc3)c(C)cc2c1 do in these assays?
Shiga inhibitor: inactive; Pf growth 48h: 9.3µM; NS1 function inh: inactive; CHX counter: inactive

Results for N#C/C(=C\c1ccccc1[N+](=O)[O-])C(=O)NCc1ccccc1 ?
Shiga inhibitor: inactive; Pf growth 48h: 15µM; NS1 function inh: inactive; CHX counter: inactive; Pf growth 96h: inconclusive

Results for O=C1C=CC2C(c3ccc4c(c3)OCO4)CC1N2Cc1ccccc1 (stereo not drawn) ?
Shiga inhibitor: inactive; Pf growth 48h: inactive; NS1 function inh: inactive; CHX counter: inactive; Pf growth 96h: inconclusive

How did COc1cc(Cl)ccc1OCc1cc(C(=O)NCc2cc(C(C)C)no2)no1 do in these assays?
Shiga inhibitor: 53.5; Pf growth 48h: inactive; NS1 function inh: inactive; CHX counter: 67.4; Pf growth 96h: inactive

Results for CCCC(=O)Nc1ccc(C(N)=O)cc1 ?
Shiga inhibitor: inactive; Pf growth 48h: inactive; CHX counter: inactive; Pf growth 96h: inactive

How did CC(=O)Nc1ccc(OCc2nnc(-c3ccc(Cl)cc3)o2)cc1 do in these assays?
Shiga inhibitor: inactive; Pf growth 48h: inactive; NS1 function inh: inactive; CHX counter: 19.9; Pf growth 96h: inactive

What do the screens show for `COc1ccccc1Nc1c2c(nc3ccccc13)CCC2`?
Shiga inhibitor: inactive; Pf growth 48h: 8.3µM; NS1 function inh: inactive; CHX counter: inactive; Pf growth 96h: inconclusive

How did CCOc1cc(C(=O)NCCCn2ccnc2)cc(OCC)c1OCC do in these assays?
Shiga inhibitor: inactive; Pf growth 48h: inactive; NS1 function inh: inactive; CHX counter: inactive; Pf growth 96h: inconclusive
